These results are taken from PubChem BioAssay (EPA / NIEHS).

A short description of assay [1]: ATG_ERE_CIS: Attagene CIS-FACTORIAL HepG2 Assay for Estrogen Response Element (ERE) (AID 2282940; active = hit-call score of the fitted dose curve at least 0.9, where 1 is the maximum; inactive = score below 0.9). The conditions noted are these: HepG2 ERE cis-reporter, Attagene RNA transcript; actives raise or lower the signal. In a few lines:
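Measuring endogenous transcription factor output, the assay doses transfected HepG2 cells for 24 hours and quantifies reporter transcripts by fluorescent RT-PCR and capillary electrophoresis, with DMSO as baseline.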

Assay [2] is described as follows: BSK_3C_uPAR: BioMAP Diversity Plus: 3C Assay for Urokinase-type plasminogen activator receptor (uPAR) Biomarker Activity (AID 2282998; active = hit-call score of the fitted dose curve at least 0.9, where 1 is the maximum; inactive = score below 0.9). The conditions noted are these: BioMAP 3C HUVEC, uPAR biomarker ELISA; actives raise or lower the signal. In a few lines: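 Readout: ELISA for surface uPAR. System: human umbilical vein endothelial primary cells, 24 h after chemical exposure. Analysis: bidirectional fit, DMSO baseline.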
Background: In an ELISA, binding on a coated surface is turned into a signal by an enzyme label.

Read-out in assay [3]: Monocyte Chemoattractant Protein-1 (MCP1), CCL2 (gene 6347)
Description: BSK_4H_MCP1: BioMAP Diversity Plus: 4H Assay for Monocyte Chemoattractant Protein-1 (MCP1) Biomarker Activity (AID 2283018; active = hit-call score of the fitted dose curve at least 0.9, where 1 is the maximum; inactive = score below 0.9). Particulars: primary human endothelial cells (HUVEC); actives raise or lower the signal. Summed up: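 HUVEC primary cells, 24 h post-dose, MCP-1 by ELISA. Gain or loss of signal fitted bidirectionally vs DMSO baseline. Cytotoxicity: SRB stain (0.1% after 10% TCA fixation), read 560 nm, parallel cultures.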

Read-out in assay [4]: Monokine induced gamma interferon (MIG), CXCL9 (gene 4283)
The experiment in a line: BSK_3C_MIG: BioMAP Diversity Plus: 3C Assay for Monokine induced gamma interferon (MIG) Biomarker Activity (AID 2283021; active = hit-call score of the fitted dose curve at least 0.9, where 1 is the maximum; inactive = score below 0.9;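 for AC50: MIG protein level measured by immunoassay in the treated endothelial cultures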). Particulars: primary human endothelial cells (HUVEC); actives raise or lower the signal. Summed up:
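HUVEC, 3C system; 24 h chemical exposure; MIG by ELISA; bidirectional fit vs DMSO baseline.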

Read-out in assay [5]: Urokinase-type plasminogen activator receptor (uPAR), PLAUR (gene 5329)
The experiment in a line: BSK_4H_uPAR: BioMAP Diversity Plus: 4H Assay for Urokinase-type plasminogen activator receptor (uPAR) Biomarker Activity (AID 2283030; active = hit-call score of the fitted dose curve at least 0.9, where 1 is the maximum; inactive = score below 0.9). Particulars: primary human endothelial cells (HUVEC); actives raise or lower the signal. Summed up:
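uPAR level read by ELISA on HUVEC cultures (BioMAP 4H) 24 h post-dosing, analyzed for gain or loss relative to DMSO. Parallel SRB staining assessed overt cytotoxicity.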

Read-out in assay [6]: Plasminogen activator inhibitor-1 (PAI1), SERPINE1 (gene 5054)
The experiment in a line: BSK_BE3C_PAI1: BioMAP Diversity Plus: BE3C Assay for Plasminogen activator inhibitor-1 (PAI1) Biomarker Activity (AID 2283037; active = hit-call score of the fitted dose curve at least 0.9, where 1 is the maximum; inactive = score below 0.9). The conditions noted are these: primary human bronchial epithelial cells; actives raise or lower the signal. Summed up: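 ELISA read-out of PAI-1 from human bronchial epithelial primary cells, 24 h post-dosing; bidirectional curve fit vs DMSO baseline, gain or loss of signal scored.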

Read-out in assay [7]: Tissue plasminogen activator (tPA), PLAT (gene 5327)
The experiment in a line: BSK_BE3C_tPA: BioMAP Diversity Plus: BE3C Assay for Tissue plasminogen activator (tPA) Biomarker Activity (AID 2283041; active = hit-call score of the fitted dose curve at least 0.9, where 1 is the maximum; inactive = score below 0.9;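 for outcome: tPA level quantified by ELISA one day after compound addition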). The conditions noted are these: primary human bronchial epithelial cells; actives raise or lower the signal. In a few lines: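 ELISA read-out of tPA on human primary bronchial epithelial cells, 24 h post-dosing; bidirectional fit vs DMSO negative control/baseline.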

Read-out in assay [8]: Thrombomodulin, THBD (gene 7056)
The experiment in a line: BSK_CASM3C_Thrombomodulin: BioMAP Diversity Plus: CASM3C Assay for Thrombomodulin Biomarker Activity (AID 2283051; active = hit-call score of the fitted dose curve at least 0.9, where 1 is the maximum; inactive = score below 0.9;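 note: thrombomodulin protein level measured by ELISA 24 h after dosing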). Particulars: primary human coronary artery smooth muscle cells; actives raise or lower the signal.

Assay [9] has as its target Estrogen receptor beta (Homo sapiens) (UniProt Q92731). Description: OT_ER_ERbERb_0480: Odyssey Thera (OT) 8-hour HEK293T Protein-Complementation Assay for Estrogen Receptor-beta/-beta Homodimer (AID 2283357).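 Note: active means signal gain over DMSO baseline.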 Summed up: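 ER-beta LBD homodimer PCA stably expressed in HEK293T; 8 h compound exposure, then formaldehyde fixation and Draq5 staining. Gain in nuclear/cytoplasmic fluorescence intensity versus DMSO vehicle, read on laser scanning cytometer.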

The target is the same in assay [10]. Description: OT_ER_ERbERb_1440: Odyssey Thera (OT) 24-hour HEK293T Protein-Complementation Assay for Estrogen Receptor-beta/-beta Homodimer (AID 2283380).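 Note: scored as signal increase over DMSO baseline for both agonists and antagonists.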 In a few lines: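 Fluorescence increase, nuclear for agonists or whole-cell for antagonists, relative to DMSO vehicle, quantified by laser scanning cytometer after fixation and Draq5 staining. Readout from 24 h treatment of HEK293T cells carrying complementation-paired ER beta LBD (aa 310-547).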

The target in assay [11] is Retinoic acid receptor RXR-alpha (Homo sapiens) (UniProt P19793). Description: OT_NURR1_NURR1RXRa_0480: Odyssey Thera (OT) 8-hour HEK293T Protein Complementation Assay for Nurr1/retinoid X receptor (RXR) (AID 2283385). In a few lines:
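Read-out: fluorescence from protein-fragment complementation between Nurr1 and RXRα in human HEK293T cells, 8 h after dosing. DMSO served as negative control; increased signal counted as activity.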

The target is the same in assay [12]. Description: OT_NURR1_NURR1RXRa_1440: Odyssey Thera (OT) 24-hour HEK293T Protein Complementation Assay for Nurr1/retinoid X receptor (RXR) (AID 2283386). In a few lines: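 Fluorescence PCA read-out; HEK293T; 24 h post-dose; bait/prey fused to reporter fragments; gain-of-signal fit vs DMSO negative control.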
Assay [13] deals with Peroxisome proliferator-activated receptor gamma (Homo sapiens) (UniProt P37231). Description: OT_PPARg_PPARgSRC1_1440: Odyssey Thera (OT) 24-hour Protein-Complementation Assay for Peroxisome Proliferator-activated Receptor Gamma/ SRC-1 Co-activator (AID 2283388).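 Note: nuclear to cytoplasmic ratio of reconstituted Venus YFP fluorescence in fixed imaged cells.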 In a few lines:
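Readout is the 488 nm N/C fluorescence ratio from fixed, Draq5-stained HEK293T cells after 24 h compound exposure. Cells carried transiently transfected PPARg and SRC-1 fused to Venus fragments, transfected 48 h before treatment.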

Assay [14] can be described thus: ACEA_AR_antagonist_AUC_viability: ACEA Biosciences xCELLigence Real-Time Cell Analysis on Androgen Receptor Antagonism for Viability (AID 2283776).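 Note: 22Rv1 human prostate cancer cells growing on impedance electrode plates; hits lower the growth signal relative to DMSO meaning cytotoxicity.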 Summed up: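 Impedance read-out (RT-CES): area under growth curve at 80 h post-dose, loss of signal scored vs DMSO baseline. 22Rv1 cells; 8-pt 1:4 series, top 100 uM final, ≤0.5% DMSO; biological duplicate.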
A short description of assay [15]: ACEA_ER_AUC_viability: ACEA Biosciences xCELLigence Real-Time Cell Analysis on Estrogen Receptor Agonism for Viability (AID 2283782).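 Note: hit means loss of impedance signal meaning reduced cell growth or viability.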 In a few lines: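 Viability endpoint: reduced impedance area under the curve relative to DMSO, recorded by real-time electrode sensing over ~80 h of continuous exposure. Duplicate plates of T47D in hormone-depleted medium; eight concentrations, 1:4 dilutions, 100 uM maximum.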

Assay [16] is described as follows: CCTE_Harrill_HTTr_Viability_MCF7: CCTE's 6-hour Cell Viability Assessment for the High-Throughput Transcriptomics (HTTr) Platform, in MCF-7 cells cultured in DMEM + 10% fetal bovine serum, Harrill Lab (AID 2284010; active = hit-call score of the fitted dose curve at least 0.9, where 1 is the maximum; inactive = score below 0.9). In a few lines:
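PI exclusion, high-content imaging; 8-pt dilution series, 6 h exposure; bidirectional fit vs DMSO (neg. ctrl/baseline); gain of signal = loss of membrane integrity.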

Assay [17] has as its target Steroid hormone receptor ERR1 (Homo sapiens) (UniProt P11474). The experiment in a line: ATG_ERRa_TRANS: Attagene TRANS-FACTORIAL HepG2 Assay for human Estrogen-Related Receptor alpha (ERRa) (AID 2282971). The conditions noted are these: HepG2 Attagene TRANS reporter, ERRa transactivation. Summed up: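 Reporter transcripts from ERRa-Gal4 chimera activity measured in transiently transfected human HepG2 cells 24 hours after dosing, using RT-PCR with 6-FAM primer extension, HpaI digestion and capillary electrophoresis; DMSO is baseline.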

Assay [18] concerns the target Estrogen-related receptor gamma (Homo sapiens) (UniProt P62508). Description: ATG_ERRg_TRANS: Attagene TRANS-FACTORIAL HepG2 Assay for human Estrogen-Related Receptor gamma (ERRg) (AID 2282977).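 Note: hits increase reporter signal over DMSO so potencies reflect activators.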 Particulars: HepG2 Attagene TRANS reporter, ERRg transactivation. In a few lines: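 Readout: fluorescent reporter-mRNA fragments resolved by capillary electrophoresis after RT-PCR and HpaI cut. Cells: transiently transfected HepG2 carrying GAL4-UAS reporters driven by exogenous NR-Gal4 chimeras, dosed 24 h. Activity fitted upward relative to DMSO baseline.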

Assay [19] can be described thus: ACEA_AR_agonist_AUC_viability: ACEA Biosciences xCELLigence Real-Time Cell Analysis on Androgen Receptor Agonism for Viability (AID 2283775).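 For AC50: viability read 80 hours after compound addition.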 In a few lines:
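Viability endpoint from xCELLigence impedance in 22Rv1 prostate cells at 80 h. Eight-point series, 100 uM maximum final.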

Assay [20] concerns the target Bile acid receptor (Homo sapiens) (UniProt Q96RI1). Description: ATG_FXR_TRANS: Attagene TRANS-FACTORIAL HepG2 Assay for Farnesoid X Receptor (FXR) (AID 2282979).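 Note: hits raise reporter mRNA above DMSO so AC50 marks FXR activation.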 The conditions noted are these: HepG2 Attagene TRANS FXR-GAL4 reporter transcription. In a few lines: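 Reporter transcripts from transfected HepG2 cells were measured 24 h after dosing, using RT-PCR with capillary electrophoresis of 6-FAM-labelled fragments. The read-out reflects activity of exogenous FXR-Gal4 chimera on GAL4-UAS units, with induction relative to DMSO.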

SMILES strings stand for the structures. Records with an inconclusive call do not appear. Some structures have more than one record in an assay (separate samples or runs), and their calls can disagree. The source made the active and inactive calls. Rule for the calls, unless noted: active = hit-call score of the fitted dose curve at least 0.9, where 1 is the maximum; inconclusive = response in the unintended direction; inactive = score below 0.9.

Estrogen receptor beta (Homo sapiens), sequence (Q92731 whole entry, looked up, the tested form may be a part): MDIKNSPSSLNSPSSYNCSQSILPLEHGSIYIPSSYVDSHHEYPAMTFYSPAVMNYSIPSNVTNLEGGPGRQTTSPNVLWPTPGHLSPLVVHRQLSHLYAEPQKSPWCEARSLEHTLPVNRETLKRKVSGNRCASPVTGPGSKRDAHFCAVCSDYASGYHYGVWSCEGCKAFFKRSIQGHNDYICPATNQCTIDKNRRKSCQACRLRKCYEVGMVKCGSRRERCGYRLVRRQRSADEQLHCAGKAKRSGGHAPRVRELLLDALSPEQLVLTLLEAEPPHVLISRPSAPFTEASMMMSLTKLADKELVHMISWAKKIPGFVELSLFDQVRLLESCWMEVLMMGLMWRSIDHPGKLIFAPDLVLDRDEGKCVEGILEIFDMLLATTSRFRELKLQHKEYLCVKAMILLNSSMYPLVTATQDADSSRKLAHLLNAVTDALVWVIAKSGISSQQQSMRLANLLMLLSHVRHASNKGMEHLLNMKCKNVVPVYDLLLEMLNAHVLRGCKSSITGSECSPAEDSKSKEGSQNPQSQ
Retinoic acid receptor RXR-alpha (Homo sapiens), sequence (P19793 whole entry, looked up, the tested form may be a part): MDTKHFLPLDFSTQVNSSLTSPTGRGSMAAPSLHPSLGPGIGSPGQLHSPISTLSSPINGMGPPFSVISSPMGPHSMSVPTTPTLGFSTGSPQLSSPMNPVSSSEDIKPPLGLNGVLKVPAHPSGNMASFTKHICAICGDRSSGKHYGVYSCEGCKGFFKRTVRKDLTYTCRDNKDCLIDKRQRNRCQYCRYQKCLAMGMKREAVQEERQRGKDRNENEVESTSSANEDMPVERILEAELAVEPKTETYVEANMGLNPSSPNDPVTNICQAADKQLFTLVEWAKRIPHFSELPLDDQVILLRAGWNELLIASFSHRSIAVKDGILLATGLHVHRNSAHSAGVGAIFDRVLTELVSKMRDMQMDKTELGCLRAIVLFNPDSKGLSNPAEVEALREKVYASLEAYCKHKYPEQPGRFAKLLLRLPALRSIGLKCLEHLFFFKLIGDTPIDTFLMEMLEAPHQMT
Estrogen-related receptor gamma (Homo sapiens), sequence (P62508 whole entry, looked up, the tested form may be a part): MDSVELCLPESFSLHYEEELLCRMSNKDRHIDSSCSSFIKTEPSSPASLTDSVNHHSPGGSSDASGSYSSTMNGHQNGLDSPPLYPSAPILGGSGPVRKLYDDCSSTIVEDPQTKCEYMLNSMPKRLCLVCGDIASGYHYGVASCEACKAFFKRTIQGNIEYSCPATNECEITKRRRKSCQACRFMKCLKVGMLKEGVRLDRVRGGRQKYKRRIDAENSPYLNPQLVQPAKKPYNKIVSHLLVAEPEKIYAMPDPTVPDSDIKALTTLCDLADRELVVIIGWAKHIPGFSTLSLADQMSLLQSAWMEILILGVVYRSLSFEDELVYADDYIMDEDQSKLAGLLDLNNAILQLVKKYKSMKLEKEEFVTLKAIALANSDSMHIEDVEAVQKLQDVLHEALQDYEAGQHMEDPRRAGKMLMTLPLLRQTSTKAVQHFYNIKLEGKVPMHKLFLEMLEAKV
Bile acid receptor (Homo sapiens), sequence (Q96RI1 whole entry, looked up, the tested form may be a part): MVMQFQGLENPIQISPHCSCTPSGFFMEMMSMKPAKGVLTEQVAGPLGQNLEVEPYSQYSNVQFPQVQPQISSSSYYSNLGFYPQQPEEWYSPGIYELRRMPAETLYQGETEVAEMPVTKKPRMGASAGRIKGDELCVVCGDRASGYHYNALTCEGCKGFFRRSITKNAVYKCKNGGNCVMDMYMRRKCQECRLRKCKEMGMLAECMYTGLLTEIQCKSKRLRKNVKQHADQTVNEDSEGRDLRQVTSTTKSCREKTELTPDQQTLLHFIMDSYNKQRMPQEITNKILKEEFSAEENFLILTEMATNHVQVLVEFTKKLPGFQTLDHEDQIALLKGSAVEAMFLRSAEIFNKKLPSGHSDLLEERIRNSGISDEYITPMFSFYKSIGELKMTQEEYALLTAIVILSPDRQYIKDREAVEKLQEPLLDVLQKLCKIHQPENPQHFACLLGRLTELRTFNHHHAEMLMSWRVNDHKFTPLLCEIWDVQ
Peroxisome proliferator-activated receptor gamma (Homo sapiens), sequence (P37231 whole entry, looked up, the tested form may be a part): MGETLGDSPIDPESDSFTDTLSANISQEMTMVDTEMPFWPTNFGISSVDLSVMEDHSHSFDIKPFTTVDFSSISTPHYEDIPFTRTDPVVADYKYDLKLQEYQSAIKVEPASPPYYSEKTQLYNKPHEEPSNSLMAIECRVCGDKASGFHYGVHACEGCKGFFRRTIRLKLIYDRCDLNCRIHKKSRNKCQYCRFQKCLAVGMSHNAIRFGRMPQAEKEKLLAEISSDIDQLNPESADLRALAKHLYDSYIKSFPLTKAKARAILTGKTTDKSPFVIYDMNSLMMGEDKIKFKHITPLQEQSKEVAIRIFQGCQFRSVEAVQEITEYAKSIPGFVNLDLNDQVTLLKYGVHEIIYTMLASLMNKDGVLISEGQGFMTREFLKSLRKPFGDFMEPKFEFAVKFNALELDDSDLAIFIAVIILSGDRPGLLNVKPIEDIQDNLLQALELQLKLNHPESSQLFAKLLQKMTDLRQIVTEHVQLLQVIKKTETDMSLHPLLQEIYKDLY
Steroid hormone receptor ERR1 (Homo sapiens), sequence (P11474 whole entry, looked up, the tested form may be a part): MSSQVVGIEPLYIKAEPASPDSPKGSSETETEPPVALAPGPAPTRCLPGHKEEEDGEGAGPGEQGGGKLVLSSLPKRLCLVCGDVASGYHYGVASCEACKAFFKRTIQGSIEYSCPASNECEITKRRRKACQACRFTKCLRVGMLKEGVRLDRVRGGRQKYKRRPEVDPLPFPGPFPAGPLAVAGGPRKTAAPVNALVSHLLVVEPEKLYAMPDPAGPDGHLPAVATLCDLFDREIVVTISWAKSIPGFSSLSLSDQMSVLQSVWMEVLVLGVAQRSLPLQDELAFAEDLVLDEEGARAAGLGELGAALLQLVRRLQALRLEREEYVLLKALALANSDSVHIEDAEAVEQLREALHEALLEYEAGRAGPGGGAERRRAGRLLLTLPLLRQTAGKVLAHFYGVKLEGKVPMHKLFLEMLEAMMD

In the case of `CCc1cc(C)cc(CC)c1-c1c(OC(=O)C(C)(C)C)n2n(c1=O)CCOCC2`, the call in [1], in assay [3], in assay [4], in assay [5] and in assay [8] was inactive. Besides, the AC50 – broadly, the midpoint of the concentration-response curve, whichever way the signal moves – in assay [2] is 4 µM (active); in [6], 6.89 µM (active); in assay [7] it was 5.24 µM (active).

`c1ccc(P(c2ccccc2)c2ccccc2)cc1`: the AC50 in [1] is 23.5 µM (active); in assay [9], 25.4 µM (active); in [15] it was 82.9 µM (active). Also, the molecule was called inactive in assay [10], in assay [11], in assay [12], in [13] and in assay [14].

With `Oc1cc(Cl)ccc1Cl`, the outcome in assay [2], in assay [3], in assay [4], in assay [5], in [6] and in assay [7] was inactive. Besides, the outcome in [8], in assay [12], in assay [13], in assay [14] and in assay [16] was inactive.

In the case of `CCOC(=O)N(C)N=O`, in assay [17], the molecule was classed as inactive.

As for `O=C(NCNC(=O)NC1C(=O)NC(=O)N1CO)NC1C(=O)NC(=O)N1CO` (stereo not drawn), the molecule was called inactive in assay [18], in [10], in [11], in assay [13], in assay [19] and in assay [14]. Also, the AC50 in [12] is 78 µM (active); in assay [15], 9.92 µM (active).

Turning to `CC(C)C(=O)Cl`, the molecule was called inactive in [18] and in assay [20].

In the case of `CCC[N+](=O)[O-]`, the outcome in assay [15] and in [16] was inactive.

As for `COc1ccc(CO)cc1`, the molecule was called inactive in [20], in assay [2], in assay [3], in [4], in assay [5] and in assay [6]. The result in assay [7], in assay [8] and in [16] was inactive. The half-maximal activity concentration (AC50) in assay [6] is 0.308 µM (active).

In the case of `S=c1[nH]c2ccccc2[nH]1`, the molecule was called inactive in assay [17], in [18] and in assay [15].

Turning to `CCOC(=O)NC(=S)Nc1ccccc1NC(=S)NC(=O)OCC`, the molecule was classed as inactive in assay [17], in assay [18], in assay [9], in assay [10] and in assay [13]. Further, the AC50 in [14] was 4.35 µM (active).

With `CN(C)N`, the result in assay [9], in assay [10], in assay [11], in assay [13], in [19] and in assay [14] was inactive. The outcome in assay [15] and in assay [16] was inactive.

For `O=C(CCN1CC1)OCC(CO)(COC(=O)CCN1CC1)COC(=O)CCN1CC1`, the result in assay [20] was inactive.

As for `O=C(CCl)c1ccccc1`, the AC50 is 6.89 µM (active) in assay [2]; 5.41 µM (active) in assay [3]; 9.6 µM (active) in assay [4]; 9.98 µM (active) in [5]; 11.6 µM (active) in assay [12]; 78.5 µM (active) in [19]. Also, the AC50 in [14] was 69.7 µM (active); in [15], 10.9 µM (active). Also, the result in assay [6], in assay [7], in assay [8], in assay [10], in assay [11] and in assay [13] was inactive. Besides, in assay [16], the outcome was inactive.
